# Bioassay records deposited in PubChem BioAssay by National Center for Advancing Translational Sciences (NCATS).
# ALOX12 inh = inhibitors of human 12S-lipoxygenase ALOX12; P18054; purified 12hLO, xylenol orange hydroperoxide absorbance; Potency, µM (highest dose often 108 µM), inactives show top-dose activity change, negative = inhibition, hits mostly inhibitors; 1.1% of 580,000 active; further: potency means the concentration at half of the fitted maximal effect; on the % scale 0 is the no-effect control and ±100 the full control effect
#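 Purified human 12hLO (150 nM final) in 25 mM Hepes, 0.01% Triton X-100, pH 7.0 was preincubated 15 min at room temperature with compound. Then 40 uM arachidonic acid was added, 30 min. Hydroperoxide was read by Fe-XO absorbance ratio 573/405 nm.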
# TSG101-PTAP inh = blocks PTAP/TSG101 interaction to inhibit HIV-1 budding; Q99816; Fluorescence polarization, FITC-PTAP peptide / Tsg101 binding; Potency, µM (top dose mostly 115 µM), without a hit: at the highest dose activity change, negative = inhibition, most hits filed as inhibitors; 340,000 tested, under 10 active; active means well fitted inhibition curve with a large enough effect in the main read-out, with a control signal flat, not every such curve was filed as active; inconclusive means small, poorly fitted or top-dose-only effect, or effect the other way, or a change in a side signal; inactive means no such curve, though single readings can be large or run the other way; further: potency means the concentration at half of the fitted maximal effect; % of control where 0% means no effect
# Target sequence (Q99816 whole entry, looked up): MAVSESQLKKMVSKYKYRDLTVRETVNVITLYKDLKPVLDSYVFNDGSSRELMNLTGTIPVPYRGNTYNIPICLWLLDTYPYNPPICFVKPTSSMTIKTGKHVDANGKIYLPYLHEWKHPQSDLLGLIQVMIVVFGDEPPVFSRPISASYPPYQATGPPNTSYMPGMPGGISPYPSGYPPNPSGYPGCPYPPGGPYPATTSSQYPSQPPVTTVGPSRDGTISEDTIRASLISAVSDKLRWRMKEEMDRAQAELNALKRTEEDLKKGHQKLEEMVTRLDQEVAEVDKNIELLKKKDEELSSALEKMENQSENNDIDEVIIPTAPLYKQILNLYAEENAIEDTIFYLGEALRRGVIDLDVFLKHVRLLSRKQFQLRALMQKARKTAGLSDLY
#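 FP read-out: FITC-PTAP peptide, 50 nM final, binding Tsg101 binding domain, 10 uM final; 20 min, r.t.; 10 mM HEPES pH 7.5, 0.15 M NaCl, 0.01% Tween 20, 3 mM EDTA, 0.1 mM TCEP.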
# Vif-APOBEC3G blk = Vif-A3G binding inhibition; Q9HC16; 0.076% of 410,000 active; AID 602310; Potency, µM (doses to about 46.1 µM), for inactives: at the highest dose activity, negative = active, actives largely listed as inhibitors; HeLa A3G-eYFP + Vif (tagged APOBEC3G with the HIV-1 protein that degrades it), YFP fluorescence, overnight; further: potency means the concentration at half of the fitted maximal effect; on the % scale 0 is the no-effect control and ±100 the full control effect; nearly all actives have a fitted effect of over 60% in size
#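 Read-out is eYFP fluorescence (Ex 488/Em 500-530) from Vif-expressing HeLa A3G-eYFP cells; more signal means A3G escaped Vif-mediated degradation. Cells plated overnight, compound pinned in, incubated overnight at 37 deg C.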
# ASM inhibitor = human S-ASM enzyme inhibition | Potency, µM (highest dose often 57.5 µM), without a hit: top-dose activity change, negative = inhibition, most hits filed as inhibitors | 0.006% of 340,000 active | AID 504937 | placental ASM, HMU-PC fluorogenic substrate, 60 min; further: potency means the concentration at half of the fitted maximal effect
#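 Human placenta-derived ASM preincubated with compound 10 min at room temperature, then reacted with 9 uM (final) fluorogenic HMU-PC substrate for 60 min at 37 C. Stop solution raises pH to 10; fluorescence read at Ex 386/Em 447 nm.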
# Akt phos inh = inhibitors of Akt phosphorylation | 0.32% of 360,000 active | activity change, % for hits at 50 µM | AID 651550 | Neuro2A IGF-stimulated pAkt S473 HTRF, 20 min; hits give low values; in the data active means activity change below about -80%; inconclusive means mostly about -51% to -80%; further: on the % scale 0 is the no-effect control and ±100 the full control effect
#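 Neuro2A cells in DMEM with 0.5% FBS, overnight at 37 deg C, given compound at single 50 µM final, then IGF (6 nM final) for 20 min at 37 deg C. Lysed; phospho-Akt Ser473 by HTRF after 24 h, 665/615 ratio.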
# Vif-APOBEC3F blk = blocks the Vif interaction with APOBEC3F | HeLa A3F-eYFP + Vif (tagged APOBEC3F with the HIV-1 protein that degrades it), YFP fluorescence increase | Potency, µM (highest dose often 46.1 µM), without a hit: at the highest dose activity, negative = active | 0.2% of 390,000 active; further: potency means the concentration at half of the fitted maximal effect; % of control where 0% means no effect; nearly all actives have a fitted effect of over 65% in size
#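 Fluorescence increase (Ex 488/Em 500-530) after overnight compound treatment at 37 deg C flags inhibition of Vif-driven A3F-eYFP loss in stable HeLa A3F-eYFP/Vif cells seeded overnight beforehand.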
# Starred values were filed as active, the others as inactive; i = inactive; u = inconclusive; x = no result shown; ! = a repeat was not active; [ ] = dose if it differs, or a comment. Sampled rows, rich in hits. Any-hit rate of the full collection: about 1.4%. Unless noted, the call rests on the fitted dose curve; in most records, active means well fitted curve in the direction sought with a large enough effect; inconclusive means small, poorly fitted or top-dose-only effect, or another doubt; inactive means no such curve, though single readings can be large; an effect the other way counts as inactive or inconclusive.
SMILES,ALOX12 inh,TSG101-PTAP inh,Vif-APOBEC3G blk,ASM inhibitor,Akt phos inh,Vif-APOBEC3F blk
COc1ccc(C(=O)Nc2ccc3oc(-c4cccc(I)c4)nc3c2)cc1,-18.3%,x,x,x,x,x
Cc1cccc(NC(=O)Cn2c(=O)n(Cc3ccco3)c(=N)c3c4c(sc32)COC(C)(C)C4)c1,4.2%,-5.7%,-1.7%,-1.4%,i,2.8%
CCCCn1nnnc1C1(C)CCC(=O)N1c1ccc(N2CCOCC2)cc1 (stereo unspecified),-0.7%,x,x,x,i,x
CC(=O)Nc1ccc(C2=CC(=O)C[C@H](c3ccc(Cl)cc3)C2)cc1,-1.7%,-7.5%,u,-8.5%,i,22.4µM*
COc1ccc(/C(C)=N/NC(=S)NCc2ccco2)cc1,39.8µM*,-0.1%,-5.0%,0.1%,i,-8.4%
CCOC(=O)C1CCN(S(=O)(=O)c2ccc3c(c2)CC(=O)N3C)CC1,44.7µM*,-2.7%,-3.7%,3.7%,i,13.9%
Cn1ccnc1SCC(=O)Nc1cccc2ccccc12,0.0%,0.3%,1.6%,-2.4%,i,-7.3%
CCN(CC)c1ccc(NS(=O)(=O)c2ccc(C(C)C)cc2)cc1C(=O)O,-27.8%,x,x,x,x,x
CCOC(=O)C(/C=N/c1cc(C)nn1-c1ccccc1)=C(\C)O,13.5%,-4.1%,-2.3%,0.8%,-110.1%*,-3.3%
C=CCn1cc(/C=C/c2cc[n+](C)cc2)c2ccccc21,u,u,u,-8.4%,i,u
O=C(NCCC1=CCCCC1)C(c1ccccc1)c1ccccc1,-1.8%,-3.9%,-1.4%,-4.0%,-117.1%*,-7.9%
COc1ccc(CC(=O)NCc2cn3ccsc3n2)cc1,34.3%,-0.4%,5.7%,1.7%,i,-4.8%
O=C1/C(=C/c2ccco2)SC(=S)N1c1cccnc1,39.8µM*,-2.8%,2.9%,-8.9%,i,-3.7%
Clc1ccc(-c2cnc([C@@H]3COCCN3Cc3c[nH]c4ccccc34)[nH]2)s1,-15.5%[176 µM],x,x,x,x,x
CCCn1c(SCC(=O)Nc2ccc(F)cc2)nc(O)cc1=O,-1.2%,x,x,x,x,x
Cc1c(C(=O)N2CCC(C)CC2)c(S(=O)(=O)NCCc2ccccc2)c(C)n1C,5.1%,x,x,x,x,x
CCc1ccc(CNCCNC(=O)c2ccco2)cc1,-20.1%,-0.5%,3.8%,3.0%,i,6.7%
O=C(NC1CCCC1)c1cccc2c1C(=O)c1ccc(/C=C/c3ccccc3)cc1S2(=O)=O,-12.0%,6.7%,-1.1%,-2.6%,i,u
CC(C)=CC1C(C(=O)NCC(C)(C)N2CCOCC2)C1(C)C (stereo unspecified),-0.3%,x,x,x,x,x
COc1ccc(C2C(C(=O)Nc3cc(C)on3)c3ccccc3C(=O)N2C)cc1 (stereo unspecified),-7.2%,-4.9%,-6.8%,1.2%,i,5.3%
CC(=O)c1c(C)oc2ccc(NS(=O)(=O)c3ccc(O)c(C(=O)O)c3)cc12,15.8µM*,-3.7%,-1.4%,11.6%,i,x
CCn1nc(C(=O)N(Cc2nc3ccccc3c(=O)[nH]2)C(C)C)c2ccccc2c1=O,36.7%,x,x,x,x,x
CCOc1ccc(NC(=S)Nc2cc(OC)c(Cl)cc2OC)cc1,39.8µM*,-1.2%,-3.2%,-6.4%,i,-6.7%
O=C(CNc1ccc(S(=O)(=O)N2CCCC2)cc1)N1CCN(C(=O)c2cccs2)CC1,10.1%,x,x,x,x,x
O=C(CSc1nnc(Cc2ccccc2)n1-c1cccc(Cl)c1)N1CCOCC1,0.0%,-3.0%,-0.1%,-2.5%,-131.8%*,-0.8%
SMILES,ALOX12 inh,TSG101-PTAP inh,Vif-APOBEC3G blk,ASM inhibitor,Akt phos inh,Vif-APOBEC3F blk
CCCOC(=O)c1ccc(NC(=O)C2CCCO2)cc1 (stereo unspecified),3.8%,-5.7%,0.9%,0.3%,-118.9%*,-4.4%
Oc1ccc(C2SCCS2)cc1,-3.9%,x,x,x,x,x
CNc1c(NC(=O)c2cccc(Cl)c2)c(=O)oc2ccccc12,31.3%,x,x,x,x,x
S=C(NN=C1CCC(c2ccccc2)CC1)NC1CCCCC1 (stereo unspecified),35.5µM*,x,x,x,x,x
Cn1c(=S)[nH]c2c(c1=O)C(C)(C)Cc1ccccc1-2,14.1µM*,2.6%,1.6%,-4.8%,i,-22.6%
COc1cc(C2c3cc4c(cc3OC(NNC(N)=O)C2C)OCO4)cc(OC)c1OC (stereo unspecified),-18.5%,-8.4%,u,1.2%,i,-3.6%
